# Measurements from PubChem BioAssay (NCI).
# Values joined by “and” are separate entries in the source; they are usually repeats but may differ in a detail not shown here. Identical values can stand only once. About 79,000 compounds went through this panel and 15% of them were active in at least one assay; those are over-represented in the sample as a whole. More than one record can exist for a structure, and the calls need not agree. Active and inactive are the calls of the source. Cut-off read from the data, not from the text of the source: active = growth inhibition above about 70%; inactive = the rest.
# Key:
# [1] = NCI Yeast Anticancer Drug Screen. Data for the rad52 strain (AID 147);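 note: 0% = growth of vehicle-treated control cultures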; conditions: S. cerevisiae rad52 mutant growth inhibition, stronger effect = higher value
# How it was run: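 Screen used a yeast mutant impaired in DNA repair. After compound exposure, growth was measured. Values reflect inhibition compared with vehicle-treated cells.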
# [2] = NCI Yeast Anticancer Drug Screen. Data for the wt1 strain (AID 149);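 note: 0% = growth of vehicle-treated wt1 cultures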; conditions: S. cerevisiae wt1 strain (SPY 50644) growth inhibition, stronger effect = higher value
# How it was run: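 Each compound is tested on wt1 yeast and the loss of growth versus vehicle gives the inhibition value.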
# [3] = NCI Yeast Anticancer Drug Screen. Data for the rad50EPP+ strain (AID 151);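 note: 0% = growth of vehicle-treated control cultures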; conditions: S. cerevisiae rad50 mutant strain, stronger effect = higher value
# How it was run: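 Exposing the rad50EPP+ strain to each compound, growth was compared with vehicle-only cultures to give inhibition.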
# [4] = NCI Yeast Anticancer Drug Screen. Data for the mgt1 strain (AID 153); conditions: S. cerevisiae mgt1 mutant growth inhibition, stronger effect = higher value
# How it was run: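 Genetically defined yeast (mgt1) treated with compound; inhibition of growth expressed against vehicle-treated controls.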
# [5] = NCI Yeast Anticancer Drug Screen. Data for the rad50 strain (AID 155);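 note: 0% = growth of vehicle-only cultures of the same strain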; conditions: S. cerevisiae rad50 strain growth inhibition, stronger effect = higher value
# How it was run: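 Vehicle-treated cultures provide the reference for the growth inhibition reported for compound-exposed, repair-deficient yeast.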
# [6] = NCI Yeast Anticancer Drug Screen. Data for the mec2-1 strain (AID 157); conditions: S. cerevisiae mec2-1 strain, stronger effect = higher value
# How it was run: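 Readout is yeast growth inhibition, normalised to vehicle-treated controls, in the mec2-1 strain exposed to compound.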
# [7] = NCI Yeast Anticancer Drug Screen. Data for the rad14 strain (AID 159);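 note: 0% = growth of vehicle-treated control cultures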; conditions: S. cerevisiae rad14 strain growth inhibition, stronger effect = higher value
# How it was run: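 Inhibition of growth is reported for a repair-deficient yeast mutant following compound treatment, calculated relative to cultures that received vehicle.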
# [8] = NCI Yeast Anticancer Drug Screen. Data for the sgs1 mgt1 strain (AID 161);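 note: 0% = growth of cultures given vehicle only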; conditions: S. cerevisiae sgs1 mgt1 strain, stronger effect = higher value
# How it was run: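 Compounds are added to genetically altered yeast, and growth is compared with cultures given vehicle alone to give percent inhibition.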
# [9] = NCI Yeast Anticancer Drug Screen. Data for the CLN2oe strain (AID 163);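 note: 0% = growth of vehicle-only control cultures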; conditions: S. cerevisiae CLN2oe strain, stronger effect = higher value
# How it was run: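 Values reflect how much compound exposure reduced yeast growth, referenced to vehicle-exposed cells. Assay organism is a strain with a defined genetic change affecting cell-cycle control.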
# [10] = NCI Yeast Anticancer Drug Screen. Data for the cln2 rad14 strain (AID 165);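 note: 0% = growth equal to vehicle treated cultures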; conditions: S. cerevisiae cln2 rad14 strain, stronger effect = higher value
# How it was run: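 Relative to vehicle controls, growth inhibition of compound-treated cln2 rad14 yeast was recorded.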
# [11] = NCI Yeast Anticancer Drug Screen. Data for the bub3 strain (AID 167); conditions: S. cerevisiae bub3 mutant strain, stronger effect = higher value
# How it was run: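 Mutant yeast screening strain plus compound; vehicle-treated cultures serve as the 0% inhibition reference.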
# [12] = NCI Yeast Anticancer Drug Screen. Data for the wt2 strain (AID 169); conditions: S. cerevisiae wt2 strain growth inhibition, stronger effect = higher value
# How it was run: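 Values express reduction in yeast growth under compound treatment, referenced to vehicle-treated cells.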
# [13] = NCI Yeast Anticancer Drug Screen. Data for the mlh1 strain (AID 171);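 note: 0% = growth of vehicle-treated control cultures of the same strain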; conditions: S. cerevisiae mlh1 strain growth inhibition, stronger effect = higher value
# How it was run: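 Steps: expose the defined-mutant yeast strain to compound; expose a parallel culture to vehicle; measure growth; express compound effect as inhibition relative to the vehicle culture.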
# [14] = NCI Yeast Anticancer Drug Screen. Data for the sgs1 strain (AID 173);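 note: 0% = growth of vehicle-only control cultures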; conditions: S. cerevisiae sgs1 mutant, stronger effect = higher value
# How it was run: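 Treat defined-mutant yeast with compound; measure growth; calculate inhibition relative to vehicle-treated cells.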
# [15] = NCI Yeast Anticancer Drug Screen. Data for the mlh1 rad18 strain (AID 175); conditions: S. cerevisiae mlh1 rad18 strain growth inhibition, stronger effect = higher value
# How it was run: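 Test agents were incubated with a yeast strain of defined genotype (DNA damage repair defect). Inhibition of growth was derived by comparison with vehicle-exposed cultures.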
# [16] = NCI Yeast Anticancer Drug Screen. Data for the rad18 strain (AID 177); conditions: S. cerevisiae rad18 mutant growth inhibition, stronger effect = higher value
# How it was run: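 A genetically defined yeast mutant impaired in DNA damage repair was treated with test compounds, then its growth was measured against cultures receiving vehicle alone.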
# [17] = at 5.0 µM (retest, dose inferred, filed as 0.5)
# [18] = at 50.0 µM (retest, dose inferred, filed as 5.0)
smiles,measurement,setting,value
Cc1ccc(N=Nc2ccc(O)c(=O)cc2)cc1,growth inhibition,[1]; at 1.2 µM,-11% (inactive)
same,growth inhibition,[1]; at 3.7 µM,1% (inactive)
same,growth inhibition,[1]; at 11.0 µM,54% (inactive)
same,growth inhibition,[1]; at 33.0 µM,89% (active)
same,growth inhibition,[1]; at 100.0 µM,93% (active)
same,growth inhibition,[2]; at 1.2 µM,1% (inactive)
same,growth inhibition,[2]; at 3.7 µM,25% (inactive)
same,growth inhibition,[2]; at 11.0 µM,37% (inactive)
same,growth inhibition,[2]; at 33.0 µM,78% (active)
same,growth inhibition,[2]; at 100.0 µM,91% (active)
same,growth inhibition,[3]; at 1.2 µM,-31% (inactive)
same,growth inhibition,[3]; at 3.7 µM,-64% (inactive)
same,growth inhibition,[3]; at 11.0 µM,-24% (inactive)
same,growth inhibition,[3]; at 33.0 µM,62% (inactive)
same,growth inhibition,[3]; at 100.0 µM,87% (active)
same,growth inhibition,[4]; at 1.2 µM,8% (inactive)
same,growth inhibition,[4]; at 3.7 µM,29% (inactive)
same,growth inhibition,[4]; at 11.0 µM,56% (inactive)
same,growth inhibition,[4]; at 33.0 µM,86% (active)
same,growth inhibition,[4]; at 100.0 µM,91% (active)
same,growth inhibition,[5]; at 1.2 µM,4% (inactive)
same,growth inhibition,[5]; at 3.7 µM,5% (inactive)
same,growth inhibition,[5]; [17],17% (inactive)
same,growth inhibition,[5]; at 11.0 µM,42% (inactive)
same,growth inhibition,[5]; at 33.0 µM,83% (active)
same,growth inhibition,[5]; [18],81% (active)
same,growth inhibition,[5]; at 50.0 µM,-18.2% (inactive) and 82.3% (active)
same,growth inhibition,[5]; at 100.0 µM,92% (active)
same,growth inhibition,[6]; at 1.2 µM,-13% (inactive)
same,growth inhibition,[6]; at 3.7 µM,-7% (inactive)
same,growth inhibition,[6]; [17],-2% (inactive)
same,growth inhibition,[6]; at 11.0 µM,26% (inactive)
same,growth inhibition,[6]; at 33.0 µM,82% (active)
same,growth inhibition,[6]; [18],43% (inactive)
same,growth inhibition,[6]; at 50.0 µM,8.6% (inactive) and 88.3% (active)
same,growth inhibition,[6]; at 100.0 µM,91% (active)
same,growth inhibition,[7]; at 1.2 µM,-3% (inactive)
same,growth inhibition,[7]; at 3.7 µM,1% (inactive)
same,growth inhibition,[7]; at 11.0 µM,47% (inactive)
same,growth inhibition,[7]; at 33.0 µM,84% (active)
same,growth inhibition,[7]; at 100.0 µM,92% (active)
same,growth inhibition,[8]; [17],53% (inactive)
same,growth inhibition,[8]; [18],95% (active)
same,growth inhibition,[8]; at 50.0 µM,-10.6% (inactive) and 89.8% (active)
same,growth inhibition,[9]; at 1.2 µM,-2% (inactive)
same,growth inhibition,[9]; at 3.7 µM,16% (inactive)
same,growth inhibition,[9]; at 11.0 µM,47% (inactive)
same,growth inhibition,[9]; at 33.0 µM,83% (active)
same,growth inhibition,[9]; at 100.0 µM,93% (active)
same,growth inhibition,[10]; [17],13% (inactive)
same,growth inhibition,[10]; [18],95% (active)
same,growth inhibition,[10]; at 50.0 µM,-1.5% (inactive) and 90.4% (active)
same,growth inhibition,[11]; at 1.2 µM,-6% (inactive)
same,growth inhibition,[11]; at 3.7 µM,3% (inactive)
same,growth inhibition,[11]; [17],6% (inactive)
same,growth inhibition,[11]; at 11.0 µM,49% (inactive)
same,growth inhibition,[11]; at 33.0 µM,90% (active)
same,growth inhibition,[11]; [18],91% (active)
same,growth inhibition,[11]; at 50.0 µM,-6.8% (inactive) and 87.5% (active)
same,growth inhibition,[11]; at 100.0 µM,92% (active)
same,growth inhibition,[12]; at 1.2 µM,-4% (inactive)
same,growth inhibition,[12]; at 3.7 µM,21% (inactive)
same,growth inhibition,[12]; at 11.0 µM,48% (inactive)
same,growth inhibition,[12]; at 33.0 µM,87% (active)
same,growth inhibition,[12]; at 100.0 µM,94% (active)
same,growth inhibition,[13]; at 1.2 µM,3% (inactive)
same,growth inhibition,[13]; at 3.7 µM,5% (inactive)
same,growth inhibition,[13]; at 11.0 µM,47% (inactive)
same,growth inhibition,[13]; at 33.0 µM,83% (active)
same,growth inhibition,[13]; at 100.0 µM,90% (active)
same,growth inhibition,[14]; at 1.2 µM,7% (inactive)
same,growth inhibition,[14]; at 3.7 µM,28% (inactive)
same,growth inhibition,[14]; at 11.0 µM,57% (inactive)
same,growth inhibition,[14]; at 33.0 µM,85% (active)
same,growth inhibition,[14]; at 100.0 µM,93% (active)
same,growth inhibition,[15]; [17],9% (inactive)
same,growth inhibition,[15]; [18],90% (active)
same,growth inhibition,[15]; at 50.0 µM,-6.6% (inactive) and 86.5% (active)
same,growth inhibition,[16]; at 1.2 µM,0% (inactive)
same,growth inhibition,[16]; at 3.7 µM,22% (inactive)
same,growth inhibition,[16]; at 11.0 µM,50% (inactive)
same,growth inhibition,[16]; at 33.0 µM,86% (active)
same,growth inhibition,[16]; at 100.0 µM,93% (active)
